# Results as given in PubChem BioAssay (NCI).
# About 79,000 compounds went through this panel and 15% of them were active in at least one assay; those are over-represented in the sample as a whole. A number with no mark means an inactive call. Activity calls are given as the source filed them. Rule as the data show it: active = growth inhibition above about 70%; inactive = the rest.
# How the values were obtained:
# [1] = NCI Yeast Anticancer Drug Screen. Data for the wt1 strain (AID 149);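 also: 0% = growth of vehicle-treated wt1 cultures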; conditions: S. cerevisiae wt1 strain (SPY 50644) growth inhibition, active compounds read high
# In short: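 wt1 yeast, compound-treated; % growth inhibition vs vehicle control.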
# [2] = NCI Yeast Anticancer Drug Screen. Data for the rad50EPP+ strain (AID 151);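 also: 0% = growth of vehicle-treated control cultures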; conditions: S. cerevisiae rad50 mutant strain, active compounds read high
# In short: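 Yeast strain carrying rad50 alteration (rad50EPP+) exposed to compounds; growth inhibition measured relative to vehicle-treated controls.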
# [3] = NCI Yeast Anticancer Drug Screen. Data for the mgt1 strain (AID 153); conditions: S. cerevisiae mgt1 mutant growth inhibition, active compounds read high
# In short: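 Yeast mgt1 strain (DNA repair/cell-cycle alteration panel) exposed to compounds; growth inhibition measured relative to vehicle-treated controls.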
# [4] = NCI Yeast Anticancer Drug Screen. Data for the mec2-1 strain (AID 157); conditions: S. cerevisiae mec2-1 strain, active compounds read high
# In short: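 mec2-1 yeast strain, carrying an alteration in DNA damage repair or cell cycle control, was exposed to compounds; growth inhibition was measured relative to vehicle-treated controls.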
# [5] = NCI Yeast Anticancer Drug Screen. Data for the rad14 strain (AID 159);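 also: 0% = growth of vehicle-treated control cultures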; conditions: S. cerevisiae rad14 strain growth inhibition, active compounds read high
# In short: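 Test compounds were applied to a repair-deficient yeast strain. Its growth was then compared with that of cultures given vehicle alone, and inhibition was expressed relative to those controls.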
# [6] = NCI Yeast Anticancer Drug Screen. Data for the sgs1 mgt1 strain (AID 161);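 also: 0% = growth of cultures given vehicle only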; conditions: S. cerevisiae sgs1 mgt1 strain, active compounds read high
# In short: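 Percent growth inhibition was derived by comparing compound-exposed mutant yeast with vehicle-exposed cultures. The strain carries alterations in DNA damage repair.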
# [7] = NCI Yeast Anticancer Drug Screen. Data for the CLN2oe strain (AID 163);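 also: 0% = growth of vehicle-only control cultures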; conditions: S. cerevisiae CLN2oe strain, active compounds read high
# In short: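 Yeast cells carrying a defined cell-cycle control alteration were exposed to test compounds. Growth inhibition was scored against vehicle-treated control cultures.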
# [8] = NCI Yeast Anticancer Drug Screen. Data for the cln2 rad14 strain (AID 165);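 also: 0% = growth equal to vehicle treated cultures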; conditions: S. cerevisiae cln2 rad14 strain, active compounds read high
# In short: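 Yeast carrying cln2 and rad14 alterations (cell cycle control and DNA damage repair) were exposed to compounds. Growth inhibition was measured against vehicle-treated controls.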
# [9] = NCI Yeast Anticancer Drug Screen. Data for the bub3 strain (AID 167); conditions: S. cerevisiae bub3 mutant strain, active compounds read high
# In short: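 Yeast carrying a defined mutation is treated with each compound, and growth is compared with that of vehicle-exposed cells to give inhibition.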
# [10] = NCI Yeast Anticancer Drug Screen. Data for the wt2 strain (AID 169);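 also: 0% = growth of vehicle-treated yeast cultures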; conditions: S. cerevisiae wt2 strain growth inhibition, active compounds read high
# In short: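 Yeast cells were exposed to test compounds, and growth inhibition was measured relative to vehicle-treated controls.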
# [11] = NCI Yeast Anticancer Drug Screen. Data for the mlh1 strain (AID 171);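 also: 0% = growth of vehicle-treated control cultures of the same strain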; conditions: S. cerevisiae mlh1 strain growth inhibition, active compounds read high
# In short: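 Yeast carrying a defined genetic alteration in DNA damage repair or cell cycle control were exposed to test compounds. Growth inhibition was measured relative to vehicle-treated controls.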
# [12] = NCI Yeast Anticancer Drug Screen. Data for the sgs1 strain (AID 173);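 also: 0% = growth of vehicle-only control cultures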; conditions: S. cerevisiae sgs1 mutant, active compounds read high
# In short: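 Yeast mutant strains carrying defined defects in DNA damage repair or cell cycle control were exposed to test compounds. Growth inhibition was scored against vehicle-treated controls.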
# [13] = NCI Yeast Anticancer Drug Screen. Data for the mlh1 rad18 strain (AID 175); conditions: S. cerevisiae mlh1 rad18 strain growth inhibition, active compounds read high
# In short: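 Growth inhibition of the yeast strain was measured after compound exposure and expressed relative to vehicle-treated controls. The strain carries defined defects in DNA damage repair.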
# [14] = NCI Yeast Anticancer Drug Screen. Data for the rad18 strain (AID 177); conditions: S. cerevisiae rad18 mutant growth inhibition, active compounds read high
# In short: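 Yeast carrying a defined DNA damage repair alteration were exposed to compounds. Growth inhibition was expressed relative to vehicle-treated controls.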
# [15] = at 5.0 µM (retest, dose inferred, filed as 0.5)
# [16] = at 50.0 µM (retest, dose inferred, filed as 5.0)
compound,measurement,setting,value
c1ccc2cc(OCC3CO3)c(OCC3CO3)cc2c1 (stereo not given),growth inhibition,[1]; at 1.2 µM,-21%
same,growth inhibition,[1]; at 3.7 µM,-21%
same,growth inhibition,[1]; at 11.0 µM,-24%
same,growth inhibition,[1]; at 33.0 µM,-16%
same,growth inhibition,[1]; at 100.0 µM,-2%
same,growth inhibition,[2]; at 1.2 µM,-21%
same,growth inhibition,[2]; at 3.7 µM,-4%
same,growth inhibition,[2]; at 11.0 µM,22%
same,growth inhibition,[2]; at 33.0 µM,59%
same,growth inhibition,[2]; at 100.0 µM,81% (active)
same,growth inhibition,[3]; at 1.2 µM,-43%
same,growth inhibition,[3]; at 3.7 µM,-25%
same,growth inhibition,[3]; at 11.0 µM,-4%
same,growth inhibition,[3]; at 33.0 µM,-21%
same,growth inhibition,[3]; at 100.0 µM,11%
same,growth inhibition,[4]; at 1.2 µM,-29%
same,growth inhibition,[4]; at 3.7 µM,-18%
same,growth inhibition,[4]; [15],27%
same,growth inhibition,[4]; at 11.0 µM,-29%
same,growth inhibition,[4]; at 33.0 µM,1%
same,growth inhibition,[4]; [16],67%
same,growth inhibition,[4]; at 50.0 µM,58.8%
same,growth inhibition,[4]; at 100.0 µM,64%
same,growth inhibition,[5]; at 1.2 µM,-21%
same,growth inhibition,[5]; at 3.7 µM,-8%
same,growth inhibition,[5]; at 11.0 µM,1%
same,growth inhibition,[5]; at 33.0 µM,35%
same,growth inhibition,[5]; at 100.0 µM,82% (active)
same,growth inhibition,[6]; [15],76% (active)
same,growth inhibition,[6]; [16],93% (active)
same,growth inhibition,[6]; at 50.0 µM,76.8% (active)
same,growth inhibition,[7]; at 1.2 µM,-10%
same,growth inhibition,[7]; at 3.7 µM,-2%
same,growth inhibition,[7]; at 11.0 µM,-11%
same,growth inhibition,[7]; at 33.0 µM,-6%
same,growth inhibition,[7]; at 100.0 µM,35%
same,growth inhibition,[8]; [15],14%
same,growth inhibition,[8]; [16],63%
same,growth inhibition,[8]; at 50.0 µM,60.7%
same,growth inhibition,[9]; at 1.2 µM,-22%
same,growth inhibition,[9]; at 3.7 µM,-26%
same,growth inhibition,[9]; [15],19%
same,growth inhibition,[9]; at 11.0 µM,-24%
same,growth inhibition,[9]; at 33.0 µM,-22%
same,growth inhibition,[9]; [16],29%
same,growth inhibition,[9]; at 50.0 µM,-7.95%
same,growth inhibition,[9]; at 100.0 µM,0%
same,growth inhibition,[10]; at 1.2 µM,-38%
same,growth inhibition,[10]; at 3.7 µM,-33%
same,growth inhibition,[10]; at 11.0 µM,-37%
same,growth inhibition,[10]; at 33.0 µM,-19%
same,growth inhibition,[10]; at 100.0 µM,0%
same,growth inhibition,[11]; at 1.2 µM,-37%
same,growth inhibition,[11]; at 3.7 µM,-32%
same,growth inhibition,[11]; at 11.0 µM,-33%
same,growth inhibition,[11]; at 33.0 µM,-26%
same,growth inhibition,[11]; at 100.0 µM,14%
same,growth inhibition,[12]; at 1.2 µM,-2%
same,growth inhibition,[12]; at 3.7 µM,37%
same,growth inhibition,[12]; at 11.0 µM,70% (active)
same,growth inhibition,[12]; at 33.0 µM,82% (active)
same,growth inhibition,[12]; at 100.0 µM,84% (active)
same,growth inhibition,[13]; [15],84% (active)
same,growth inhibition,[13]; [16],96% (active)
same,growth inhibition,[13]; at 50.0 µM,81.7% (active)
same,growth inhibition,[14]; at 1.2 µM,-8%
same,growth inhibition,[14]; at 3.7 µM,33%
same,growth inhibition,[14]; at 11.0 µM,69%
same,growth inhibition,[14]; at 33.0 µM,86% (active)
same,growth inhibition,[14]; at 100.0 µM,92% (active)
